From PubChem BioAssay (EPA / NIEHS)
Calls of active or inactive are those of the source. How the source made its calls: active means hit-call score of the fitted dose curve at least 0.9, where 1 is the maximum; inactive means score below 0.9.

read-out: Interleukin-1 alpha (IL1a), IL1A (gene 3552); assay: BSK_LPS_IL1a: BioMAP Diversity Plus: LPS Assay for Interleukin-1 alpha (IL1a) Biomarker Activity (AID 2283080); conditions: primary human HUVEC with PBMC; actives raise or lower the signal
In short: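 ELISA read-out of IL-1 alpha from a human primary vascular co-culture (endothelium plus PBMC) under LPS, sampled 24 hours post-dosing. Activity was fitted in both directions relative to DMSO controls.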

Structure (SMILES)	outcome	AC50
O=C(N[C@H](c1ccccc1)[C@@H]1CN2CCC1CC2)c1c(Cl)ccc(C(F)(F)F)c1Cl	inactive	
CS(=O)(=O)NC(=O)c1cc(Oc2ccc(C(F)(F)F)cc2Cl)ccc1[N+](=O)[O-]	inactive	
Nc1ccc(N=Nc2ccccc2)cc1	inactive	
ClC1=C(Cl)[C@]2(Cl)[C@H]3[C@H]([C@@H]4C=C[C@H]3C4)[C@@]1(Cl)C2(Cl)Cl		28.9 µM (active)
CN(C)c1ccc(C(=O)c2ccc(N(C)C)cc2)cc1	inactive	
Cc1cc(N=Nc2ccccc2C)ccc1N	inactive	
[O-][Cl+]O	inactive	

read-out: Monocyte Chemoattractant Protein-1 (MCP1), CCL2 (gene 6347); assay: BSK_LPS_MCP1: BioMAP Diversity Plus: LPS Assay for Monocyte Chemoattractant Protein-1 (MCP1) Biomarker Activity (AID 2283081); conditions: primary human HUVEC with PBMC; actives raise or lower the signal;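 on AC50: secreted MCP-1 protein quantified by ELISA in culture supernatant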
In short: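 Human endothelial–PBMC co-cultures were dosed with chemical, then LPS-driven MCP-1 levels were quantified by ELISA at 24 h. Activity in either direction was fitted versus DMSO negative control.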

Structure (SMILES)	outcome	AC50
N#CC(Br)Br	inactive	
OCCOCCO	inactive	
O=C(N[C@H](c1ccccc1)[C@@H]1CN2CCC1CC2)c1c(Cl)ccc(C(F)(F)F)c1Cl	inactive	
COP(=S)(OC)SCN1C(=O)c2ccccc2C1=O	inactive	
C=CCc1ccc2c(c1)OCO2	inactive	
O=C(Nc1ccccc1)c1ccccc1I	inactive	
c1ccc(N=Nc2ccccc2)cc1	inactive	
C1=Cc2cccc3cccc1c23	inactive	
CS(=O)(=O)NC(=O)c1cc(Oc2ccc(C(F)(F)F)cc2Cl)ccc1[N+](=O)[O-]	inactive	
Oc1ccccc1Cl	inactive	
CO[C@@H]1[C@H](OC(=O)NC(=O)CCl)CC[C@]2(CO2)[C@H]1[C@@]1(C)O[C@@H]1CC=C(C)C	inactive	
CC(C)(C)OOC(=O)c1ccccc1	inactive	
[As]#[In]	inactive	
Nc1ccc(N=Nc2ccccc2)cc1	inactive	
c1ccc2c(c1)-c1cccc3cccc-2c13	inactive	
CC(C)(OOC(C)(C)c1ccccc1)c1ccccc1		30.4 µM (active)
ClC1=C(Cl)[C@]2(Cl)[C@H]3[C@H]([C@@H]4C=C[C@H]3C4)[C@@]1(Cl)C2(Cl)Cl		36.8 µM (active)
O=[N+]([O-])c1ccc(Oc2ccc(Cl)cc2Cl)cc1		25.7 µM (active)
CCC[CH2][Sn]([Cl])([CH2]CCC)[CH2]CCC		0.148 µM (active)
CN(C)c1ccccc1	inactive	
COC(=O)c1ccccc1N	inactive	
CN(C)c1ccc(C(=O)c2ccc(N(C)C)cc2)cc1	inactive	
Cc1cc(N=Nc2ccccc2C)ccc1N	inactive	
C[N+](C)(C)CC1CO1 (configuration not stated)	inactive	
O=Cc1ccco1	inactive	
CCC(C)c1ccc(O)cc1 (configuration not stated)	inactive	
[O-][Cl+]O	inactive	
O=C(O)C1C2CCC(O2)C1C(=O)O (configuration not stated)	inactive	

read-out: not listed separately; assay: BSK_LPS_PGE2: BioMAP Diversity Plus: LPS Assay for Prostaglandin E2 (PGE2) Biomarker Activity (AID 2283082); conditions: primary human HUVEC with PBMC; actives raise or lower the signal;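 on AC50: secreted prostaglandin E2 measured by ELISA in LPS-stimulated co-culture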
In short: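 HUVEC plus human PBMC co-culture stimulated with LPS; secreted PGE2 quantified by ELISA 24 h after chemical dosing. Activity fitted bidirectionally against DMSO baseline; parallel SRB staining (0.1% SRB after 10% TCA fixation, 560 nm) flags overt cytotoxicity.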

Structure (SMILES)	AC50	outcome
O=C(N[C@H](c1ccccc1)[C@@H]1CN2CCC1CC2)c1c(Cl)ccc(C(F)(F)F)c1Cl	4.3 µM (active)	
C=CCc1ccc2c(c1)OCO2		inactive
O=C(Nc1ccccc1)c1ccccc1I		inactive
C1=Cc2cccc3cccc1c23		inactive
Oc1ccccc1Cl		inactive
CC(C)(C)OOC(=O)c1ccccc1		inactive
[As]#[In]		inactive
c1ccc2c(c1)-c1cccc3cccc-2c13		inactive
O=[N+]([O-])c1ccc(Oc2ccc(Cl)cc2Cl)cc1		inactive
CCC(C)c1ccc(O)cc1 (configuration not stated)	4.17 µM (active)	
[O-][Cl+]O		inactive

read-out: Macrophage colony-stimulating factor (MCSF), CSF1 (gene 1435); assay: BSK_LPS_MCSF: BioMAP Diversity Plus: LPS Assay for Macrophage colony-stimulating factor (MCSF) Biomarker Activity (AID 2283083); conditions: primary human HUVEC with PBMC; actives raise or lower the signal
In short: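 ELISA readout of M-CSF after 24 h compound exposure in a human endothelial/PBMC co-culture. Activity, in either direction, is fitted relative to DMSO vehicle.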

Structure (SMILES)	outcome	AC50
N#CC(Br)Br	inactive	
OCCOCCO	inactive	
O=C(N[C@H](c1ccccc1)[C@@H]1CN2CCC1CC2)c1c(Cl)ccc(C(F)(F)F)c1Cl	inactive	
COP(=S)(OC)SCN1C(=O)c2ccccc2C1=O	inactive	
C=CCc1ccc2c(c1)OCO2	inactive	
O=C(Nc1ccccc1)c1ccccc1I	inactive	
c1ccc(N=Nc2ccccc2)cc1	inactive	
C1=Cc2cccc3cccc1c23	inactive	
CS(=O)(=O)NC(=O)c1cc(Oc2ccc(C(F)(F)F)cc2Cl)ccc1[N+](=O)[O-]	inactive	
Oc1ccccc1Cl	inactive	
CO[C@@H]1[C@H](OC(=O)NC(=O)CCl)CC[C@]2(CO2)[C@H]1[C@@]1(C)O[C@@H]1CC=C(C)C		3.16 µM (active)
CC(C)(C)OOC(=O)c1ccccc1	inactive	
[As]#[In]	inactive	
Nc1ccc(N=Nc2ccccc2)cc1	inactive	
c1ccc2c(c1)-c1cccc3cccc-2c13	inactive	
CC(C)(OOC(C)(C)c1ccccc1)c1ccccc1		32.5 µM (active)
ClC1=C(Cl)[C@]2(Cl)[C@H]3[C@H]([C@@H]4C=C[C@H]3C4)[C@@]1(Cl)C2(Cl)Cl		31.6 µM (active)
O=[N+]([O-])c1ccc(Oc2ccc(Cl)cc2Cl)cc1		31.1 µM (active)
CCC[CH2][Sn]([Cl])([CH2]CCC)[CH2]CCC		0.615 µM (active)
CN(C)c1ccccc1	inactive	
COC(=O)c1ccccc1N	inactive	
CN(C)c1ccc(C(=O)c2ccc(N(C)C)cc2)cc1	inactive	
Cc1cc(N=Nc2ccccc2C)ccc1N	inactive	
C[N+](C)(C)CC1CO1 (configuration not stated)	inactive	
O=Cc1ccco1	inactive	
CCC(C)c1ccc(O)cc1 (configuration not stated)	inactive	
[O-][Cl+]O	inactive	
O=C(O)C1C2CCC(O2)C1C(=O)O (configuration not stated)	inactive	

read-out: Tissue Factor, F3 (gene 2152); assay: BSK_LPS_TissueFactor: BioMAP Diversity Plus: LPS Assay for Tissue Factor Biomarker Activity (AID 2283084); conditions: primary human HUVEC with PBMC; actives raise or lower the signal
In short: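 ELISA signal for cell-surface Tissue Factor (CD142) was read 24 h after compound dosing of an LPS-stimulated human endothelial–PBMC primary co-culture. Gain or loss of signal was scored relative to DMSO.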

Structure (SMILES)	outcome	AC50
N#CC(Br)Br	inactive	
OCCOCCO	inactive	
O=C(N[C@H](c1ccccc1)[C@@H]1CN2CCC1CC2)c1c(Cl)ccc(C(F)(F)F)c1Cl	inactive	
COP(=S)(OC)SCN1C(=O)c2ccccc2C1=O	inactive	
C=CCc1ccc2c(c1)OCO2	inactive	
O=C(Nc1ccccc1)c1ccccc1I	inactive	
c1ccc(N=Nc2ccccc2)cc1	inactive	
C1=Cc2cccc3cccc1c23	inactive	
CS(=O)(=O)NC(=O)c1cc(Oc2ccc(C(F)(F)F)cc2Cl)ccc1[N+](=O)[O-]	inactive	
Oc1ccccc1Cl	inactive	
CO[C@@H]1[C@H](OC(=O)NC(=O)CCl)CC[C@]2(CO2)[C@H]1[C@@]1(C)O[C@@H]1CC=C(C)C	inactive	
CC(C)(C)OOC(=O)c1ccccc1	inactive	
[As]#[In]	inactive	
Nc1ccc(N=Nc2ccccc2)cc1	inactive	
c1ccc2c(c1)-c1cccc3cccc-2c13	inactive	
CC(C)(OOC(C)(C)c1ccccc1)c1ccccc1	inactive	
ClC1=C(Cl)[C@]2(Cl)[C@H]3[C@H]([C@@H]4C=C[C@H]3C4)[C@@]1(Cl)C2(Cl)Cl		31.2 µM (active)
O=[N+]([O-])c1ccc(Oc2ccc(Cl)cc2Cl)cc1	inactive	
CCC[CH2][Sn]([Cl])([CH2]CCC)[CH2]CCC		0.148 µM (active)
CN(C)c1ccccc1	inactive	
COC(=O)c1ccccc1N	inactive	
CN(C)c1ccc(C(=O)c2ccc(N(C)C)cc2)cc1	inactive	
Cc1cc(N=Nc2ccccc2C)ccc1N	inactive	
C[N+](C)(C)CC1CO1 (configuration not stated)	inactive	
O=Cc1ccco1	inactive	
CCC(C)c1ccc(O)cc1 (configuration not stated)	inactive	
[O-][Cl+]O	inactive	
O=C(O)C1C2CCC(O2)C1C(=O)O (configuration not stated)	inactive	
